Test [1] in a line: A CellTox Green Cytotoxicity Assay to monitor cytotoxicity in HepG2 cells - 16 hour (AID 1224876). Note: nearly all actives have a fitted effect of over 45% in size. In short, it runs like this: (§1)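 Measurements at 0, 8, 16, 24, 32 and 40 h of treatment captured CellTox Green fluorescence in HepG2 cells that had been co-plated with reagent and preincubated 5 h at 37 C/5% CO2.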
The nature of test [2]: qHTS RealTime-Glo MT Cell Viability Assay in HepG2 cells - 32 hour (AID 1224877). Note: nearly all actives have a fitted effect of over 55% in size. In a few lines: (§2)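 Tox21 10K library screened in qHTS format on HepG2 cells carrying RealTime-Glo reagents. Compounds were added after a 5 h preincubation, and the luminescent signal from continuous culture was measured repeatedly during 40 h treatment.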
The nature of test [3]: A CellTox Green Cytotoxicity Assay to monitor cytotoxicity in HepG2 cells - 24 hour (AID 1224878). Note: nearly all actives have a fitted effect of over 45% in size. Note: potency is the fitted concentration of half-maximal effect. In a few lines: as §1
The nature of test [4]: qHTS RealTime-Glo MT Cell Viability Assay in HEK293 cells - 0 hour (AID 1224880). Note: top concentration of the series differs between compounds; nearly all actives have a fitted effect of over 45% in size. In short, it runs like this:
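HEK293 + NanoLuc + prosubstrate, 600 cells/well; 5 h, 37 C/5% CO2; compound 23 nL in DMSO by pintool; 37 C; luminescence read at 0, 8, 16, 24, 32 and 40 h time points.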
On the technique in general: qHTS replaces the single test concentration by a dilution series.

Test [5] can be described thus: A CellTox Green Cytotoxicity Assay to monitor cytotoxicity in HEK293 cells - 32 hour (AID 1224881). Note: nearly all actives have a fitted effect of over 40% in size. Note: potency is the fitted concentration of half-maximal effect. In a few lines:
(§3)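 Tox21 screen in HEK293: membrane-impermeant cyanine dye fluoresces on binding dead-cell DNA; compound pinned 5 h post-seeding, plates held at 37 C, signal read repeatedly through 40 h.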

Test [6] can be described thus: A CellTox Green Cytotoxicity Assay to monitor cytotoxicity in HepG2 cells - 0 hour (AID 1224882). Note: nearly all actives have a fitted effect of over 35% in size. In a few lines: as §1
Test [7] is described as follows: A CellTox Green Cytotoxicity Assay to monitor cytotoxicity in HepG2 cells - 32 hour (AID 1224883). Note: nearly all actives have a fitted effect of over 50% in size. Note: potency is the fitted concentration of half-maximal effect. In a few lines: as §1
The nature of test [8]: A CellTox Green Cytotoxicity Assay to monitor cytotoxicity in HEK293 cells - 8 hour (AID 1224884). Note: nearly all actives have a fitted effect of over 35% in size. In short, it runs like this:
as §3

Test [9] can be described thus: qHTS RealTime-Glo MT Cell Viability Assay in HepG2 cells - 16 hour (AID 1224885). Note: nearly all actives have a fitted effect of over 50% in size. In a few lines:
as §2

The nature of test [10]: A CellTox Green Cytotoxicity Assay to monitor cytotoxicity in HepG2 cells - 40 hour (AID 1224879). Note: nearly all actives have a fitted effect of over 40% in size. In a few lines: as §1

Molecules are shown by their SMILES. Results filed as inconclusive are left out. The source holds several records for some structures; these can differ, active in one and inactive in another. Activity calls are given as the source filed them. Calls come from the whole dose curve; as a rule, active = well fitted curve in the direction sought with a large enough effect in the repeat runs; inconclusive = weak or mixed curves; inactive = no such curve, though single readings can be large; an effect the other way counts as inactive or inconclusive.

For the compound `O=c1[nH]c(=O)n([C@H]2CCCO2)cc1F`, the Potency result in test [1], in test [3], in test [4], in [5] and in test [7] was “inactive” in each case. The result in test [2], in test [6], in test [8] and in [9] was inactive.

Consider `OCCOCCN1CCN(C2=Nc3ccccc3Sc3ccccc32)CC1`, for which the Potency result in test [1], in test [3], in test [4], in test [5] and in [7] was “inactive” throughout. The result in [2], in [6] and in test [8] was inactive.

With `CC(C)CC(=O)CC(C)C`, the Potency entry in test [1], in test [3], in test [4], in test [5] and in test [7] was “inactive” each time. In addition, the outcome in test [2], in test [6] and in test [8] was inactive.

Regarding `OCc1cccnc1`, the Potency result in test [1], in test [3], in [4], in test [5] and in test [7] was “inactive” each time. In addition, the compound was called inactive in test [2], in [6], in [8] and in [9].

Take `Cc1cccc(O)c1`: the Potency entry in [1], in test [3], in test [4], in test [5] and in test [7] was “inactive” each time. For the same compound, the result in test [2], in [6], in test [8] and in [9] was inactive.

As to `CSCCC=O`, the Potency entry in [1], in test [3], in test [4], in test [5] and in [7] was “inactive” throughout. Also, the outcome in test [2], in test [6], in test [8] and in test [9] was inactive.

For the compound `Cc1cccnc1`, the Potency result in test [1], in test [3], in [4], in [5] and in test [7] was “inactive” in each case. Besides, the compound was called inactive in test [2], in test [6], in [8] and in test [9].

Consider `O=C(O)c1ccccc1C(c1ccc(O)cc1)c1ccc(O)cc1`, for which the Potency result in test [1], in test [3], in test [4], in [5] and in test [7] was “inactive” throughout. In addition, the result in test [2], in test [6], in test [8] and in [9] was inactive.

For the compound `OC[C@H]1O[C@@](CO)(O[C@H]2O[C@H](CO)[C@@H](O)[C@H](O)[C@H]2O)[C@@H](O)[C@@H]1O`, the Potency entry in [1], in test [3], in [10], in test [5] and in [7] was “inactive” each time. Besides, the compound was called inactive in [6] and in test [8].

On to `O=S1(=O)CC=CC1`, for which the Potency result in test [1], in [3], in test [4], in test [5] and in [7] was “inactive” throughout. The result in test [2], in [6], in [8] and in test [9] was inactive.

Take `CCCCCCCCCCCCS`: the Potency entry in [1], in test [3], in [4], in test [5] and in test [7] was “inactive” in each case. Also, the compound was classed as inactive in test [2], in test [6] and in test [8].

`CCCCCCCCCCCCCCO`: the Potency entry in test [1], in test [3], in test [4], in [5] and in test [7] was “inactive” in each case. Moreover, the result in test [2], in [6], in test [8] and in [9] was inactive.

As for `CCC(O)OCCCOC` (stereo not given), the Potency entry in test [1], in [3], in test [4], in test [5] and in [7] was “inactive” each time. Moreover, the compound was classed as inactive in [2], in test [6], in [8] and in test [9].

On to `CN(C)CCC(c1ccc(Cl)cc1)c1ccccn1` (stereo not given), for which the Potency result in test [1], in test [3], in test [4], in test [5] and in test [7] was “inactive” in each case. Moreover, the call in [2], in [6] and in test [8] was inactive.

For `C=C(C)C(=O)OCCOCCOCCOC(=O)C(=C)C`, the Potency result in test [1], in [3], in test [4], in test [5] and in test [7] was “inactive” throughout. For the same compound, the call in test [2], in test [6] and in [8] was inactive.

Turning to `C=C(C)C(=O)O[C@H]1C[C@@H]2CC[C@@]1(C)C2(C)C`, the Potency result in [1] and in test [4] was “inactive” each time. Also, the result in [2], in [6], in test [8] and in test [9] was inactive. Further, the Potency is 4.87 µM (active) and inactive in [3]; 10.9 µM (active) and inactive in [5]; 6.87 µM (active) and inactive in test [7].

For the compound `CN(C)CCC(c1ccccc1)c1ccccn1` (stereo not given), the Potency entry in test [1], in test [3], in test [4], in [5] and in test [7] was “inactive” throughout. Moreover, the result in [2], in [6], in test [8] and in [9] was inactive.

Take `C=CCNC(N)=S`: the Potency entry in test [1], in test [3], in test [4], in test [5] and in test [7] was “inactive” each time. For the same compound, the outcome in test [2], in test [6], in test [8] and in test [9] was inactive.

(Values after PubChem BioAssay (Tox21).)
